According to ChEMBL document CHEMBL4513216, “Probing the Open Global Health Chemical Diversity Library for Multistage-Active Starting Points for Next-Generation Antimalarials” (ACS Infect Dis, 2020):
The whole screen tested about 69,000 compounds, of which about 8,600 (12%) showed an effect of 50% or more. The sample holds strong results, similar compounds and a random draw of the others, so the mix is not that of the screen.

Each compound was assayed on Plasmodium berghei (assay: Screen against P. berghei liver stage (PbLuc), transformed with Luciferase, at 10uM). Settings: tested at 10 uM.
Format: functional, HepG2

Row | Structure (SMILES) | INHIBITION
1 | CCc1noc(-c2cccc(C(=O)O)c2)n1 | -30%
2 | CC1CN(CC(=O)NC(=O)NCc2cccs2)CCN1CC(F)(F)F (stereo unspecified) | 3.03%
3 | CN(C)C(=O)COCC1CN(Cc2ccoc2)Cc2ncn(C)c21 (stereo unspecified) | 12.5%
4 | c1cnc(N2CCO[C@H]3CN(Cc4c[nH]cn4)C[C@H]32)cn1 | 37.8%
5 | Fc1cnc(N2CCO[C@H]3CN(CC4CCCCC4)C[C@H]32)nc1 | 30.3%
6 | Cc1cc2nc(C(C)C)cc(NCCc3cccn3C)n2n1 | 39.5%
7 | Cc1oc(C(C)C)cc1C(=O)N1C[C@@H]2CC[C@H]1CN(C(=O)N(C)C)C2 | -14.3%
8 | CCC(C)N1Cc2c(C(=O)N3CCCC3)nn(C)c2C1 (stereo unspecified) | 23.1%
9 | Cc1nc(NC(=O)N(C)Cc2ccsc2)nn1C | 25.9%
10 | Cn1nnc2c1CCN(Cc1ccccc1)C2COCC1CC1 (stereo unspecified) | 33.5%
11 | Cc1noc([C@@]23CCO[C@@H]2CCN(C(=O)c2cc(C)[nH]c2C)C3)n1 | 24.9%
12 | Cc1noc(C)c1CN1CCn2cc(CN3CCCCC3)nc2C1 | -33.1%
13 | CC(=O)N(Cc1noc(C)n1)C1CCN(Cc2c(C)noc2C)C1 (stereo unspecified) | -27.8%
14 | Cc1csc(CCNC(=O)Nc2cc(C(F)(F)F)c[nH]c2=O)n1 | 22%
15 | Cc1ccoc1C(=O)NC1CCN(Cc2cccc3ccccc23)CC1 | 56.4%
16 | Oc1ccccc1-c1n[nH]c(C2CCCO2)n1 (stereo unspecified) | -3.11%
17 | NC(=O)C(NC1CCN(Cc2ccc(F)cc2)CC1)c1ccccc1 (stereo unspecified) | -106%
18 | CC1CN(c2ncnc3sccc23)CCN1c1nccs1 (stereo unspecified) | 60.2%
19 | CC(C)c1cc(NC(=O)CN2CCC(C(N)=O)CC2)on1 | 9.64%
20 | c1cc(CN2CCC3(CCOCC3COCC3CC3)CC2)co1 (stereo unspecified) | 38.3%
21 | O=C(NC[C@H]1OC[C@@H]2CCN(Cc3ccco3)C[C@@H]21)c1ccsc1 | 23.5%
22 | CN1CCOC[C@H]1c1nc(-c2ccccc2)c[nH]1 | -23.1%

Row | Structure (SMILES) | INHIBITION
23 | Cc1nc(N2CCN(C(=O)c3cccnc3)CC2)cc(-n2cccc2)n1 | 32.4%
24 | CC(C)c1nn(C)c(N(C)C)c1CNC1CCCOc2ccccc21 (stereo unspecified) | 35.4%
25 | CCC(NC(=O)C(C)(C)C)c1ccccc1C (stereo unspecified) | 32.9%
26 | Cc1nc(CN2C(=O)CC[C@@H]3[C@H]2CCN3C2CCOC2)cs1 (stereo partly specified) | -54.9%
27 | CCOc1cc(C)nc(N2CCN(C(=O)c3cn[nH]c3CC)CC2)n1 | 44.1%
28 | c1cc(-c2n[nH]cc2-c2ccnc(N3CCCC3)n2)ccn1 | 33.7%
29 | Cc1nc(COc2ccc(OC3CCCCNC3=O)cc2)oc1C (stereo unspecified) | 64.9%
30 | CC(C)c1cc(COCCC(=O)O)no1 | 44.1%
31 | Cc1nc2n(n1)CC(NCc1csc(-c3ccsc3)n1)CC2 (stereo unspecified) | 22.55%
32 | O=C(C1CC1)N1CCN(Cc2ccncc2)c2ncccc2C1 | 5.56%
33 | NC(=O)C1CNCCN1C(=O)COc1ccccc1 (stereo unspecified) | 36%
34 | Cc1cnc(C(=O)N2CCN3C[C@H](OCc4cccnc4)C[C@H]3C2)cn1 | 52%
35 | CCO[C@H]1C[C@@H](O)C12CCN(C(=O)CN1CCCCCC1=O)CC2 | 24.3%
36 | COc1cccc(CSCC(=O)NCc2cccnc2)c1 | 54.5%
37 | COCCNC(=O)[C@@H]1CC[C@@H]2[C@@H](CCN2c2ncc(F)cn2)O1 | 0.734%
38 | Cc1cc(Br)ccc1C(=O)N(C)CCNS(C)(=O)=O | 35.9%
39 | Cc1cc(CN2C[C@@H]3CCCO[C@@H]3[C@H](NS(C)(=O)=O)C2)no1 | -13%
40 | N#Cc1ccc(C(=O)NCCCNc2ccc(C(F)(F)F)cn2)cc1 | 42.7%
41 | CCn1nc(C)c2c1cnn2CCNS(C)(=O)=O | 16.8%
42 | COc1ncc(NS(=O)(=O)c2ccc(F)c(F)c2)c(OC)n1 | 11.6%
43 | c1ccc2sc(NCC3(N4CCOCC4)CCSC3)nc2c1 (stereo unspecified) | 18.3%
44 | Cc1ccn(CCNC(=O)C2(C)CC(c3ccccc3)=NO2)n1 (stereo unspecified) | -3.94%

Row | Structure (SMILES) | INHIBITION
45 | COC(=O)CN1CCC(C(=O)c2cc(F)ccc2F)CC1 | 15.3%
46 | COCCOCC1(CNCc2ccc(F)cc2)C[C@@H](O)[C@@H](O)C1 (stereo partly specified) | -43%
47 | CCc1nc2n(n1)CC(NCc1nnc(C(C)C)o1)CC2 (stereo unspecified) | 60.2%
48 | Fc1cnc(N2CCC3(COCc4cnc(NCC5CC5)nc43)C2)nc1 (stereo unspecified) | -53.2%
49 | Cc1nc2c(c(=O)[nH]1)CCN(C(=O)c1[nH]nc3c1CC(C)CC3)C2 (stereo unspecified) | 15.2%
50 | CN(Cc1ccccc1)c1cnn(CC2COCCO2)c(=O)c1 (stereo unspecified) | 28.2%
51 | CC(C)CN1C[C@H]2CCN(C(=O)c3ccccn3)CC[C@H]2S1(=O)=O | -19.6%
52 | O=C(COCc1nc(-c2ccncc2)no1)N1CCCCC1 | -19.7%
53 | Cc1ccc(=O)n(CC2(O)CCN(Cc3cc(C)c(O)c(C)c3)CC2)n1 | 42.1%
54 | COCC1c2nnn(C)c2CCN1C(=O)Cc1ccc2c(c1)OCO2 (stereo unspecified) | -10.5%
55 | CC(NC(=O)NCCCn1cncn1)c1ccc(C(F)(F)F)cc1 (stereo unspecified) | -16.88%
56 | CC(=O)N1[C@H](Cn2cncn2)C[C@@H]2CN(c3ncc(F)cn3)CC[C@@H]21 | 21.3%
57 | O=C(CCn1ccc2ccccc21)Nc1ccnn1CC1CCOC1 (stereo unspecified) | 10.1%
58 | Cc1ccc(NS(=O)(=O)c2cnn(Cc3ccccc3)c2)c(C(=O)O)c1 | 51.6%
59 | Cc1noc([C@H]2C[C@@H]3CCN(CC4CCOCC4)C[C@H]3O2)n1 | 27.7%
60 | c1ccc(-n2ccc(CN3CCCCC3Cn3cncn3)n2)cc1 (stereo unspecified) | -10.1%
61 | CNc1nc(C(=O)N2CCCn3nc(C(=O)N4CCCC4)cc3C2)cs1 | 26.5%
62 | CN(C)Cc1cnc2n1CCN(C(=O)NCc1ccccc1)CC2 | 21.6%
63 | O=C(CC1CC1)N1CCC2(COCc3cnc(-c4ccccc4)nc32)C1 (stereo unspecified) | -21.1%
64 | OC(CN1CCN(Cc2cc(F)ccc2F)CC1)C1CC1 (stereo unspecified) | -6.11%
65 | Nc1nc2c(c(NC(Cn3cccn3)c3ccccc3)n1)CCNCC2 (stereo unspecified) | 75.5%
66 | O=C(CC1CC1)N1Cc2nccn2CC(COc2cccnc2)C1 (stereo unspecified) | 13.5%

Row | Structure (SMILES) | INHIBITION
67 | CN1CCN(Cc2ccccc2CNC(=O)c2cc(Br)ccc2F)CC1 | 59.3%
68 | CN(C)CCCC(=O)N1C[C@@H]2CC[C@H]1CN(Cc1ccccc1)C2 | 11.2%
69 | Cc1nn2cc(CCNC(=O)c3cc(C(C)C)nn3C)nc2s1 | 82.7%
70 | Cc1cc(C)c(C#N)c(NCCSc2nncn2C)n1 | 7.45%
71 | COCCN(Cc1cnn(C)c1)CC1CCOC1 (stereo unspecified) | 19.8%
72 | NCC(CO)Cc1cccc(OC(F)(F)F)c1 (stereo unspecified) | -14.5%
73 | CCCn1ncc(CN(Cc2ccsc2)Cc2ccco2)c1C | 13%
74 | O=C(c1cncc2ccccc12)N1CCC[C@@H]1CO | -10.6%
75 | O=C(Nc1ccc2c(c1)C(=O)NC2)c1ccc(S(=O)(=O)C(F)(F)F)cc1 | 55%
76 | O=C(c1ccc(F)cc1)N1CCC2(CCN(Cc3ccccn3)C2=O)C1 (stereo unspecified) | 2.79%
77 | COc1ccc(CC(=O)N2CCCCC2Cn2cccn2)cc1OC (stereo unspecified) | 0.79%
78 | CNC(=O)c1c(C)cccc1NCc1noc(C2CC2)n1 | 74%
79 | Cc1ccc(C(=O)N2CCCN(Cc3cccs3)CC2)c(=O)[nH]1 | 17.68%
80 | COc1ccc(-n2ccc(C(=O)NCCN3CCCC(C)C3)n2)cc1 (stereo unspecified) | 62.1%
81 | Cc1cc(F)cc(S(=O)(=O)NC(=O)CCc2cncc(F)c2)c1 | 38.9%
82 | CN(C(=O)C1CCC1)C1CCN(c2ccccc2Cl)C1=O (stereo unspecified) | 1.74%
83 | COc1ccc(Cn2cc(C(=O)N(C)CCN(C)C)nn2)cc1 | 28.5%
84 | Cc1oc(-c2ccsc2)nc1CNC(C)Cn1cccn1 (stereo unspecified) | 39.7%
85 | OC(CN1CCN(CCOCC(F)(F)F)CC1)c1ccccc1 (stereo unspecified) | 56.9%
86 | Cc1nnc(NC(=O)CN2CCCC2c2c(C)nn(C)c2C)s1 (stereo unspecified) | -24.2%
87 | c1cncc(-c2ccc3c(c2)C2(CC3)CCN(c3nncs3)CC2)c1 | 76.8%
88 | CN(C)CC1CN(c2ncnc3ccsc23)CCO1 (stereo unspecified) | 30.8%

Row | Structure (SMILES) | INHIBITION
89 | COc1cc(C(=O)NCC2(N(C)C)CCN(C)CC2)c2ccccc2n1 | 68.4%
90 | Cc1ccc(CNC(=O)c2ccc(=O)n(C)n2)c(OC2CCCC2)c1 | 5.91%
91 | CS(=O)(=O)Cc1ccc(C(=O)Nc2ccc3c(c2)C(=O)NC3)cc1 | 37.9%
92 | CCn1nc2c(cc1=O)CN(CC(=O)Nc1nccs1)CC2 | 18.2%
93 | Cc1cc(C(=O)N2CCc3nc(C4CCCN4)ncc3C2)cs1 (stereo unspecified) | -16.5%
94 | Cc1cc(-c2cnn(CCNC(=O)C3CCCO3)c2C2CC2)on1 (stereo unspecified) | 40.4%
95 | CCC(Cn1ccnc1)n1cnc2c(C)csc2c1=O (stereo unspecified) | 14.9%
96 | CC1=Nc2c(c(=O)[nH]n2C(C)C)C(c2ccc(F)c(F)c2)S1 (stereo unspecified) | -3.95%
97 | COc1ccc(C[C@H]2CN(C(=O)CN(C)C)CC[C@H]2OC)cc1 | 41.6%
98 | CN1C[C@@H](N)C[C@H]1C(=O)N1CCC(Cc2ccc(F)cc2)CC1 | 58.1%
99 | NC(=O)CNC(c1ccccc1)c1ccc(OC(F)F)cc1 (stereo unspecified) | -11.9%
100 | CN1CCCC1CCn1ccnc1-c1ccc2ccccc2n1 (stereo unspecified) | 72.3%
101 | CN(Cc1ccc(N(C)C)cc1)C(=O)CS(=O)(=O)c1ccc(Cl)cc1 | 64.3%
102 | CS(=O)(=O)c1cn[nH]c1C1CCCCN1C(=O)Cc1cccnc1 (stereo unspecified) | -5.71%
103 | CN(C)c1cc(C2CCN(C(=O)c3cnn(C)c3)CC2)ccn1 | 26.4%
104 | CCN1CCN(C2CCN(C(C(N)=O)c3ccccc3)CC2)C1=O (stereo unspecified) | 61.1%
105 | CC1=N[C@@]2(CC[C@@H]3CN(CC(C)C)C[C@@H]32)C(=O)N1CC(C)C | 39.2%
106 | Cc1cc(C)nc(N2CCN(Cc3nccn3C)CC2)n1 | 7.52%
